# Results taken from the supplement of paper PMC12067093, “Discovery and optimisation of a covalent ligand for TRIM25 and its application to targeted protein ubiquitination” (Chemical Science, 2025).
# Of roughly 21,000 targets only a part is listed; those with the largest changes were picked by preference.
# Compound: Cc1cc(ccc1-c1ccccc1)C(=O)N1CCCN(CC1)C(=O)CCl [compound 10]
# Assay: probe-labelled cysteine peptide fold change vs DMSO (competition) (log2 fold change); higher = less target engagement (more negative = stronger competition)
# Conditions: THP-1, incubation time: 4 h
# 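Further: competitive profiling in live THP-1 cells: cysteine peptides tagged with an iodoacetamide desthiobiotin (IA-DTB) probe, intensity after compound treatment relative to DMSO-treated cells.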
# Sequence of UniProt P31939 (P31939 whole entry, looked up): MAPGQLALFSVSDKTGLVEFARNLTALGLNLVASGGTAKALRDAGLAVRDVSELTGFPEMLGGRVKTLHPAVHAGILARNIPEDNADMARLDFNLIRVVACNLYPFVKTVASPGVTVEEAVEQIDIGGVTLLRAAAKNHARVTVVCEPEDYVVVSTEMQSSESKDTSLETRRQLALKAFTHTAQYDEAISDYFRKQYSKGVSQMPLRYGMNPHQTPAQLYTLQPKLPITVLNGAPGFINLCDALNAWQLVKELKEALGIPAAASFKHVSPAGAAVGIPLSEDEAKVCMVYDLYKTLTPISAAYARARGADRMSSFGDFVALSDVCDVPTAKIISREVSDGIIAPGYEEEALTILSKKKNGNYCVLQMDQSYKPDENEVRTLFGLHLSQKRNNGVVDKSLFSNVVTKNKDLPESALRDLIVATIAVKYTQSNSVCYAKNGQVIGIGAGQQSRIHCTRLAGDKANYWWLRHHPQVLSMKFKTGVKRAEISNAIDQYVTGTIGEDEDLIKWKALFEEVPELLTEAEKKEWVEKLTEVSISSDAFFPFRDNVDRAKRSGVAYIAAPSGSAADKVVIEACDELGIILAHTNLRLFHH
# Sequence of UniProt Q6ULP2 (Q6ULP2 whole entry, looked up): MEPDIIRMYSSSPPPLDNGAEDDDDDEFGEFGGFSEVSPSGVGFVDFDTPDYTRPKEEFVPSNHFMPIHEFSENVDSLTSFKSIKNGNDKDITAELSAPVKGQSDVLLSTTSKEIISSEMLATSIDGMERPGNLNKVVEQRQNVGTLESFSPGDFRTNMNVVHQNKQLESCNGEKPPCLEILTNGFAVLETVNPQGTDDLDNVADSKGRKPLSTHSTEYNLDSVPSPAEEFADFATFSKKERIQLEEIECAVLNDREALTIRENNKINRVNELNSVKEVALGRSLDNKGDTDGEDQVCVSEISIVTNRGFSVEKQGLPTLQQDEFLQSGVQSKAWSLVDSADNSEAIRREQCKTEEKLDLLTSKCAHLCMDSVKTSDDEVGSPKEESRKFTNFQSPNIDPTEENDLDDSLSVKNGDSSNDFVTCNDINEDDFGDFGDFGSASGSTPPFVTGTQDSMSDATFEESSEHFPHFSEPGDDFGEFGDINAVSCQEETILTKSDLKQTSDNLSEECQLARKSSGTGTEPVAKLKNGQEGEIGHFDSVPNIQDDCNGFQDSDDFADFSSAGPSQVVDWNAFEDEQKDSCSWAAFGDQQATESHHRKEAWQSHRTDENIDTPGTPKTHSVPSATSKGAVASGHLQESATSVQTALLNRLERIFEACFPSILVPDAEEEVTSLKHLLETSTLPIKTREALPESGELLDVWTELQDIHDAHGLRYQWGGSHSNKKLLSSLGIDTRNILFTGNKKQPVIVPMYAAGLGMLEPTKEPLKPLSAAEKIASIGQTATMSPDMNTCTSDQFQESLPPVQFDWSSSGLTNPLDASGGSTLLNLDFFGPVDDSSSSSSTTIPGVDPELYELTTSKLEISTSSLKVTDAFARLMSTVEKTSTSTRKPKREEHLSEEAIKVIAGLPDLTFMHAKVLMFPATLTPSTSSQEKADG
# Sequence of UniProt P35573 (P35573 whole entry, looked up): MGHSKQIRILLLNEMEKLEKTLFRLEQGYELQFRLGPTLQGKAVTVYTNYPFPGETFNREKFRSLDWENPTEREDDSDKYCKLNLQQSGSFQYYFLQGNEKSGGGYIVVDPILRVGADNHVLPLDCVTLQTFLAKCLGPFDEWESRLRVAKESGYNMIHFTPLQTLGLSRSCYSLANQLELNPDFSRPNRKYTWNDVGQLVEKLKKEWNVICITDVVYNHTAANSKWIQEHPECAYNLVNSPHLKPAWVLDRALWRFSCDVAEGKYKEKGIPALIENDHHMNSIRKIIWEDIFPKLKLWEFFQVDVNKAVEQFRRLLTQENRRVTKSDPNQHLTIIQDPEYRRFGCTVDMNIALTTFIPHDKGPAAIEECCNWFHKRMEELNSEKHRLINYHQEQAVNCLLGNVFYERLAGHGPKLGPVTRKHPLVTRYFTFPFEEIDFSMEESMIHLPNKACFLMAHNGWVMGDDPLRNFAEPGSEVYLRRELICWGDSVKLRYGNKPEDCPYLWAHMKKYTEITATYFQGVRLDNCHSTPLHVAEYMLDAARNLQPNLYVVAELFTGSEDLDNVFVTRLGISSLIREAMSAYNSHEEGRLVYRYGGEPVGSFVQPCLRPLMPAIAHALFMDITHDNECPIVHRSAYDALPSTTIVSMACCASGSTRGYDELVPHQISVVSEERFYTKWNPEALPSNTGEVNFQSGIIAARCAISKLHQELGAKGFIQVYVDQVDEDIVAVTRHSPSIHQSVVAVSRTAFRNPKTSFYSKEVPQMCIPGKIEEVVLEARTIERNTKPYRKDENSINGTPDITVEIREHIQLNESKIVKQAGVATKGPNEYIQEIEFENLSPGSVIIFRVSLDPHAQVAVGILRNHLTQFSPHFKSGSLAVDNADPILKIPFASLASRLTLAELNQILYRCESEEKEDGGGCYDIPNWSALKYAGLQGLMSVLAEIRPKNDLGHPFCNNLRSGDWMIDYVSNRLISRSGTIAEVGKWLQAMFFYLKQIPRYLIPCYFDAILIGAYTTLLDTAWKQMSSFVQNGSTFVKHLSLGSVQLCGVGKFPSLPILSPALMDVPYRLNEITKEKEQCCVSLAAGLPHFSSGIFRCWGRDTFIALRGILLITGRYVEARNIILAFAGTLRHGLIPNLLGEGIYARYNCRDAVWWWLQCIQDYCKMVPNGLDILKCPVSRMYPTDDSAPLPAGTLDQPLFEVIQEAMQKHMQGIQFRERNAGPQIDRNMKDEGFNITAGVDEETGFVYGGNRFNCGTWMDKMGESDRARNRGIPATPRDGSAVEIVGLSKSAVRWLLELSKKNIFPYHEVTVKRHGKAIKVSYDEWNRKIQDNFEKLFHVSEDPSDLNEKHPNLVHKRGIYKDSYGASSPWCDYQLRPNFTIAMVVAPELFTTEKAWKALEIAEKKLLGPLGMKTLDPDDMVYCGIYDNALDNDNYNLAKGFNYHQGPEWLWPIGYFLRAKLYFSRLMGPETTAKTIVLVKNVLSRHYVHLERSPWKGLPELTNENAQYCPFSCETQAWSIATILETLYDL
# Sequence of UniProt P30837 (P30837 whole entry, looked up): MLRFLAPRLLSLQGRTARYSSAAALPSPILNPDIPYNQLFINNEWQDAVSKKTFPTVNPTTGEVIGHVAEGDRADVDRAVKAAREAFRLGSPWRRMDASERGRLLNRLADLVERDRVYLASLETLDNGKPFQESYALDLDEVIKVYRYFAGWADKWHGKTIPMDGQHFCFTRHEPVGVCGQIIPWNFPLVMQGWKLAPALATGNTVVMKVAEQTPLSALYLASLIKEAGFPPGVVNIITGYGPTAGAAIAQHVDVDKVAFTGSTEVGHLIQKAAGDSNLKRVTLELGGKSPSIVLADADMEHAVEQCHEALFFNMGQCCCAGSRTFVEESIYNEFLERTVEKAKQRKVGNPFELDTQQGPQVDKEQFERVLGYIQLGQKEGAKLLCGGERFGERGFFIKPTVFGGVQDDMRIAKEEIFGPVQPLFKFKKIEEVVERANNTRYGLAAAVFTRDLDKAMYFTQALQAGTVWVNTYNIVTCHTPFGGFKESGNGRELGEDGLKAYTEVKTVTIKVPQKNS
# Sequence of UniProt Q66PJ3 (Q66PJ3 whole entry, looked up): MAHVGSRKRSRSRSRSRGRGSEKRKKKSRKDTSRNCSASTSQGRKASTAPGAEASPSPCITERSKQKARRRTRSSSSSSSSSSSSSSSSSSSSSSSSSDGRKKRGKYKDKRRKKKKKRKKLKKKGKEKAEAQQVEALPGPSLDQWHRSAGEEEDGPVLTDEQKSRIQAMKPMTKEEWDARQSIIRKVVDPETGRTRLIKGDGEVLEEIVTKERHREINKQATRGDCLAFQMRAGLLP
# Sequence of UniProt Q15067 (Q15067 whole entry, looked up): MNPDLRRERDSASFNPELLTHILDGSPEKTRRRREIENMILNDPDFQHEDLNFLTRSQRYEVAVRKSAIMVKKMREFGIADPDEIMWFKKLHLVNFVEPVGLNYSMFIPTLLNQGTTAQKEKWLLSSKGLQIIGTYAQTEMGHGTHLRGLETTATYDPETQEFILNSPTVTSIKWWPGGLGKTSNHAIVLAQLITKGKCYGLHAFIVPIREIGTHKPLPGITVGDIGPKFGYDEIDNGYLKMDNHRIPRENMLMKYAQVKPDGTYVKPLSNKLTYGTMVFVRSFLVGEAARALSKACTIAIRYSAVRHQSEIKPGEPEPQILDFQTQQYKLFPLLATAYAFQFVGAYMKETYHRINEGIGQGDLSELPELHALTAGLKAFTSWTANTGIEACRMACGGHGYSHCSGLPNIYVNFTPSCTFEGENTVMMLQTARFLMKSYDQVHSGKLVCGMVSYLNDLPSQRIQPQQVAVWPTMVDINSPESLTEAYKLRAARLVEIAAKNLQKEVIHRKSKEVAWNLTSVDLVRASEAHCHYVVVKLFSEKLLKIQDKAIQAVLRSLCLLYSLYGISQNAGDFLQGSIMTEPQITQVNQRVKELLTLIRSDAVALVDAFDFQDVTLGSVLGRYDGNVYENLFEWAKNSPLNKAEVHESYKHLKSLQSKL
# Sequence of UniProt O43488 (O43488 whole entry, looked up): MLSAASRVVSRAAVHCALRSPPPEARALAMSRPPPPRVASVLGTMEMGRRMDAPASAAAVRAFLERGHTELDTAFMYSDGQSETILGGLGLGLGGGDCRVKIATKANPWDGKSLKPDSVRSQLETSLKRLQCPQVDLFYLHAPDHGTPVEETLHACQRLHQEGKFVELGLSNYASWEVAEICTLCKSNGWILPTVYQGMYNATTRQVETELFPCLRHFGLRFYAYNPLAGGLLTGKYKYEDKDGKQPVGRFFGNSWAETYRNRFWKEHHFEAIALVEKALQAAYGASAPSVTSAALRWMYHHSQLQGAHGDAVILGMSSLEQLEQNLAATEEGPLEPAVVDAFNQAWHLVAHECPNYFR
Target,probe-labelled cysteine peptide fold change (10 µM),probe-labelled cysteine peptide fold change (50 µM)
ACSL4_O60488_221_TALLDISCVK (UniProt O60488),0.177,0.0446
AFTPH_Q6ULP2_659_IFEACFPSILVPDAEEEVTSLK (UniProt Q6ULP2),0.0219,-0.0706
ACOX1_Q15067_392_AFTSWTANTGIEACR (UniProt Q15067),0.0592,0.0993
ANKRD50_Q9ULJ7_113_QALAFHFCK (UniProt Q9ULJ7),1.31,1.7
ATIC_P31939_575_VVIEACDELGIILAHTNLR (UniProt P31939),0.103,0.126
ANKHD1_Q8IWZ3_1716_GGCNITAIQDVTGAHIDVDK (UniProt Q8IWZ3),0.183,0.0508
ALDH1B1_P30837_169_TIPMDGQHFCFTR (UniProt P30837),0.00215,-0.131
AGL_P35573_126_VGADNHVLPLDCVTLQTFLAK (UniProt P35573),0.128,0.0379
AKR7A2_O43488_132+156_RLQCPQVDLFYLHAPDHGTPVEETLHACQR (UniProt O43488),-0.245,-0.374
ARL6IP4_Q66PJ3-3_220_NCSASTSQER (UniProt Q66PJ3),-0.274,-0.819
